Compounds without any hit were thinned out: in the full panel of roughly 79,000, 15% have a hit. The source made the active and inactive calls. Cut-off read from the data, not from the text of the source: active = growth inhibition above about 70%; inactive = the rest.

The nature of the first experiment: NCI Yeast Anticancer Drug Screen. Data for the rad50 strain (AID 155).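 Note: 0% = growth of vehicle-only cultures of the same strain.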 The conditions noted are these: S. cerevisiae rad50 strain growth inhibition; at 50.0 µM; stronger effect = higher value. In short, it runs like this:
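Yeast carrying a defined DNA repair defect were exposed to test compounds, and growth was compared with vehicle-treated controls to give percent inhibition.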
Turning to `CCOC(=O)C(NC(C)=O)C(C)O` (stereo not given), the growth inhibition was 5.85% (inactive).

As for `NC(=O)/C(=N/O)c1ccccc1`, the growth inhibition was -1.85% (inactive).

With `CC1CC(C)(C)C(C[NH-])C1[NH-].[Cl][Pt+2][Cl]` (stereo not given), the growth inhibition is 23.8% (inactive).

As for `NC1C2C3C=CC(C3)C12` (stereo not given), the growth inhibition is 12.5% (inactive).

For `CC(=O)Nc1cccc2c(OC(C)=O)cccc12`, the growth inhibition is 15.1% (inactive).

In the case of `N#Cc1c(-c2ccco2)cc(-c2ccccc2)[nH]c1=O`, the growth inhibition is 31.8% (inactive).

Regarding `COn1c(-c2ccccc2)nc2c1C(=O)N(C)CN2C`, the growth inhibition was -14.2% (inactive).

On to `CCCCCC(=O)OCCCCCO`, for which the growth inhibition is 13.7% (inactive).

With `O=C1CCSC(=S)N1c1ccc(F)cc1F`, the growth inhibition is 18% (inactive).

In the case of `O=C(Cc1ccccc1)N(c1ccccc1)c1ccccc1`, the growth inhibition was 23.5% (inactive).

As for `CCCCN(CCCC)Cc1ccnc(C)c1O`, the growth inhibition is -9.3% (inactive).

As to `COc1ccc2nc(NC(=O)Nc3ccc(Cc4ccc(NC(=O)Nc5nc6ccc(OC)cc6s5)cc4)cc3)sc2c1`, the growth inhibition is -14.4% (inactive).

As to `N#Cc1c(N)nc2c3c1NC(=O)C(C(N)=O)C3c1ccccc1O2` (stereo not given), the growth inhibition is 6.1% (inactive).

As to `C/C(CC(=O)Nc1ccccn1)=N\c1ccccn1`, the growth inhibition was 14.2% (inactive).

For `CCc1cc(CSc2ccc(Cl)cc2)ccc1N`, the growth inhibition is 98.5% (active).

As for `C=CCO[Si](OCC=C)(OCC=C)OCC=C`, the growth inhibition is 0.85% (inactive).

`CC(=O)c1sc2c(c1OC(=O)c1ccc(Cl)cc1)c(=O)n(-c1ccccc1)c(=S)n2-c1ccccc1`: the growth inhibition is 9.55% (inactive).

For the compound `OCC1CC=CCC1` (stereo not given), the growth inhibition was 2.35% (inactive).

As to `C=CCNCC(O)C(F)(F)C(F)(F)C(F)(F)C(F)(F)C(F)(F)C(F)(F)F` (stereo not given), the growth inhibition is 22.5% (inactive).

Consider `COc1ccc(-n2c(N)c(C#N)c(C#N)c2-c2ccco2)cc1`, for which the growth inhibition is 6.7% (inactive).

As for `CCC(=N\NC(=S)NC)/C(C)=N\NC(=S)NC`, the growth inhibition was -8.3% (inactive).

For the compound `O=c1c2nn3c(=O)n(-c4ccccc4)c(=O)c3nn2c(=O)n1-c1ccccc1`, the growth inhibition was -33% (inactive).

As for `CC(=O)Nc1cccc(O)c1`, the growth inhibition was 18.4% (inactive).

On to `O=[N+]([O-])c1cccc(NSNc2cccc([N+](=O)[O-])c2)c1`, for which the growth inhibition was 18.1% (inactive).

Take `CN(C)CC1CCCC(CN(C)C)C1OC(=O)c1ccccc1` (stereo not given): the growth inhibition was 23% (inactive).

With `CCCCOc1cc2c(cc1C(C)c1ccccc1)OCO2` (stereo not given), the growth inhibition is -0.35% (inactive).

For the compound `Cc1c(Cl)cccc1NC(=O)C(=O)C(C(=O)c1ccccc1-c1ccccc1)C1OC(=O)c2ccccc21` (stereo not given), the growth inhibition was -31.9% (inactive).

In the case of `CCCCCCCCCCCCCCCCC/C(CC)=N/Nc1ccc([N+](=O)[O-])cc1[N+](=O)[O-]`, the growth inhibition was -16.9% (inactive).

For the compound `CC(Br)C(=O)c1ccc2ncccc2c1` (stereo not given), the growth inhibition was 5.15% (inactive).

Regarding `CCN1CCC(O)(c2ccc(Oc3ccc(F)cc3)cc2)C(C(=O)c2ccc(Oc3ccc(F)cc3)cc2)C1` (stereo not given), the growth inhibition was 20.1% (inactive).

With `O=c1[nH]c(=O)n(CCCCOc2ccccc2)cc1-c1ccccc1`, the growth inhibition is 3.75% (inactive).

With `FC(F)(F)c1cccc(C2SCc3nc4ccccc4n32)c1` (stereo not given), the growth inhibition is -16.4% (inactive).

As for `CCOC(=O)C(=O)Nc1ccc2cc(OC)ccc2c1C#N`, the growth inhibition is 13.8% (inactive).

As to `CCc1nc2c([nH]1)C(=O)c1ccccc1C2=O`, the growth inhibition was 68.1% (inactive).

Consider `CCOC(=O)C(F)C(C)=O` (stereo not given), for which the growth inhibition is 92% (active).

For the compound `CN(/N=C/c1ccccn1)C1=NCCCN1`, the growth inhibition was -20.2% (inactive).

`CC(C)CC(N)C(=O)NC(Cc1cc2ccccc2[nH]1)C(=O)O` (stereo not given): the growth inhibition is 2.4% (inactive).

Regarding `N#CC[N+]1(Cc2ccccn2)CCCC1`, the growth inhibition was -4.5% (inactive).

On to `Cc1cccc2c(/C=C/c3ccc(N(C)C)cc3)ccnc12`, for which the growth inhibition is -11.6% (inactive).

`CC(=O)n1nnc(CC#N)c1-c1ccccc1`: the growth inhibition is 20.4% (inactive).

The nature of another experiment: NCI Yeast Anticancer Drug Screen. Data for the mec2-1 strain (AID 157). The conditions noted are these: S. cerevisiae mec2-1 strain, at 50.0 µM, stronger effect = higher value. In short, it runs like this: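 Test agents were screened against the mec2-1 yeast strain, with defined DNA repair or cell cycle alteration. Growth was scored as inhibition against vehicle-only controls.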
On to `CCOC(=O)C(NC(C)=O)C(C)O` (stereo not given), for which the growth inhibition is 3.95% (inactive).

As to `NC(=O)/C(=N/O)c1ccccc1`, the growth inhibition was 13.2% (inactive).

As to `CC1CC(C)(C)C(C[NH-])C1[NH-].[Cl][Pt+2][Cl]` (stereo not given), the growth inhibition was 20.5% (inactive).

`NC1C2C3C=CC(C3)C12` (stereo not given): the growth inhibition was -3.85% (inactive).

For `CC(=O)Nc1cccc2c(OC(C)=O)cccc12`, the growth inhibition was -20.9% (inactive).

In the case of `N#Cc1c(-c2ccco2)cc(-c2ccccc2)[nH]c1=O`, the growth inhibition was 8.1% (inactive).

Consider `COn1c(-c2ccccc2)nc2c1C(=O)N(C)CN2C`, for which the growth inhibition was 1.7% (inactive).

Regarding `CCCCCC(=O)OCCCCCO`, the growth inhibition is 16.8% (inactive).

For the compound `O=C1CCSC(=S)N1c1ccc(F)cc1F`, the growth inhibition is 4.65% (inactive).

Regarding `O=C(Cc1ccccc1)N(c1ccccc1)c1ccccc1`, the growth inhibition is -9.25% (inactive).

On to `CCCCN(CCCC)Cc1ccnc(C)c1O`, for which the growth inhibition is 5.85% (inactive).

Regarding `COc1ccc2nc(NC(=O)Nc3ccc(Cc4ccc(NC(=O)Nc5nc6ccc(OC)cc6s5)cc4)cc3)sc2c1`, the growth inhibition is -19.6% (inactive).

As to `N#Cc1c(N)nc2c3c1NC(=O)C(C(N)=O)C3c1ccccc1O2` (stereo not given), the growth inhibition was -3.15% (inactive).

Take `C/C(CC(=O)Nc1ccccn1)=N\c1ccccn1`: the growth inhibition is -16.5% (inactive).

For the compound `CCc1cc(CSc2ccc(Cl)cc2)ccc1N`, the growth inhibition was 99% (active).

Turning to `C=CCO[Si](OCC=C)(OCC=C)OCC=C`, the growth inhibition was -19% (inactive).

For the compound `CC(=O)c1sc2c(c1OC(=O)c1ccc(Cl)cc1)c(=O)n(-c1ccccc1)c(=S)n2-c1ccccc1`, the growth inhibition was -8.9% (inactive).

For `OCC1CC=CCC1` (stereo not given), the growth inhibition is -22.1% (inactive).

For `C=CCNCC(O)C(F)(F)C(F)(F)C(F)(F)C(F)(F)C(F)(F)C(F)(F)F` (stereo not given), the growth inhibition was 28.9% (inactive).

For `COc1ccc(-n2c(N)c(C#N)c(C#N)c2-c2ccco2)cc1`, the growth inhibition is 9% (inactive).

For `CCC(=N\NC(=S)NC)/C(C)=N\NC(=S)NC`, the growth inhibition is -6.4% (inactive).

Regarding `O=c1c2nn3c(=O)n(-c4ccccc4)c(=O)c3nn2c(=O)n1-c1ccccc1`, the growth inhibition is -10.6% (inactive).

As to `CC(=O)Nc1cccc(O)c1`, the growth inhibition was 5.3% (inactive).

As to `O=[N+]([O-])c1cccc(NSNc2cccc([N+](=O)[O-])c2)c1`, the growth inhibition is 23.9% (inactive).

Take `CN(C)CC1CCCC(CN(C)C)C1OC(=O)c1ccccc1` (stereo not given): the growth inhibition was -5.15% (inactive).

Take `CCCCOc1cc2c(cc1C(C)c1ccccc1)OCO2` (stereo not given): the growth inhibition was -3.95% (inactive).

In the case of `Cc1c(Cl)cccc1NC(=O)C(=O)C(C(=O)c1ccccc1-c1ccccc1)C1OC(=O)c2ccccc21` (stereo not given), the growth inhibition is -44.5% (inactive).

For the compound `CCCCCCCCCCCCCCCCC/C(CC)=N/Nc1ccc([N+](=O)[O-])cc1[N+](=O)[O-]`, the growth inhibition was 3.9% (inactive).

Take `CC(Br)C(=O)c1ccc2ncccc2c1` (stereo not given): the growth inhibition is -24.8% (inactive).

With `CCN1CCC(O)(c2ccc(Oc3ccc(F)cc3)cc2)C(C(=O)c2ccc(Oc3ccc(F)cc3)cc2)C1` (stereo not given), the growth inhibition was 2.9% (inactive).

On to `O=c1[nH]c(=O)n(CCCCOc2ccccc2)cc1-c1ccccc1`, for which the growth inhibition was 10.2% (inactive).

`FC(F)(F)c1cccc(C2SCc3nc4ccccc4n32)c1` (stereo not given): the growth inhibition was 6.6% (inactive).

With `CCOC(=O)C(=O)Nc1ccc2cc(OC)ccc2c1C#N`, the growth inhibition was 14.2% (inactive).

With `CCc1nc2c([nH]1)C(=O)c1ccccc1C2=O`, the growth inhibition is 19.2% (inactive).

Regarding `CCOC(=O)C(F)C(C)=O` (stereo not given), the growth inhibition was 94.5% (active).

For the compound `CN(/N=C/c1ccccn1)C1=NCCCN1`, the growth inhibition is -22% (inactive).

Consider `CC(C)CC(N)C(=O)NC(Cc1cc2ccccc2[nH]1)C(=O)O` (stereo not given), for which the growth inhibition is -6.25% (inactive).

`N#CC[N+]1(Cc2ccccn2)CCCC1`: the growth inhibition is -2.05% (inactive).

Consider `Cc1cccc2c(/C=C/c3ccc(N(C)C)cc3)ccnc12`, for which the growth inhibition is -8% (inactive).

Turning to `CC(=O)n1nnc(CC#N)c1-c1ccccc1`, the growth inhibition is 7.5% (inactive).
